Data as given in PubChem BioAssay (NCI).
The panel holds about 83,000 compounds, 20% with a hit somewhere; the sample as a whole holds those more often.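 Assay: single dose, 48 h. Readout: percent growth (0 = no net growth; negative = cell death). Active: <10.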 Unmarked numbers belong to inactive results. Active and inactive are the calls of the source.

Tested on: A498 renal
Test: NCI-60 one-dose screen, 48 h (100 = growth as untreated, 0 = no growth, -100 = all killed)
Conditions: 10 µM unless noted
Description: Growth inhibition of the A498 human tumor cell line is measured as a screen for anti-cancer activity. Cells are grown in 96 well plates and exposed to the test compound for 48 hours. Compounds are tested at a single concentration, which is 10^-5 M for most compounds. The reported endpoint is percent growth (GI% or GIPRCNT), where numbers from 0 - 100% represent growth inhibition, and numbers from -100% - 0 represent cell death. For example, a value of 40 represents 60% growth inhibition. A value of 0 means no net growth occurred over the course of the experiment. A value of -40 indicates 40% of cells at the beginning of the experiment died by the end of the experiment. A value of -100 means all cells are dead at the end of the experiment.
NCI-60 Human Tumor Cell Lines Screen was performed using the standard one-dose NCI protocol, which is described in more detail at https://dtp.cancer.gov/discovery_development/nci-60/default.htm.
Compounds with GIPRCNT values below 10 were considered active. Activity score was based on GIPRCNT using the following formula: […]
Score is 0 for GIPRCNT values of 100 or above, 50 for GIPRCNT values of 0, and 100 for GIPRCNT values of -100.

| SMILES | growth |
| --- | --- |
| O=C(NCCc1ccccn1)OCc1nc2nc(Cl)nc(N3CCOCC3)c2[nH]1 | -9.02% (active) |
| COc1ccc(C(=O)c2cc3c(N)c(C(=O)Nc4cccc(Cl)c4C)sc3nc2C)cc1 | -12.4% (active) |
| COc1cc(-c2cc(=O)oc3cc(O)ccc23)cc(OC)c1OC | 101% |
| O=S(=O)(c1cccc(NC2=Nc3cccc4cccc2c34)c1)N1CCCC1 | 75.1% |
| CN1C(=O)N(C)C2NC(N/N=C/c3ccccc3)=NC21 (stereo not given) | 95.4% |
| Cc1c2c(cc[n+]1Cc1ccccc1)c1ccc(OCC3CCCCC3)cc1n2CC1CCCCC1 | -97.4% (active) |
| Cn1c(COC(=O)NCCn2ccnc2)nc2c(N3CCOCC3)nc(-c3ccccc3)nc21 | -24.2% (active) |
| CN1CCN(C(=O)OCc2nc3c(N4CCOCC4)nc(-c4ccccc4)nc3n2C)CC1 | 3.05% (active) |
| N/C(=N\N=C\c1cc2ccccc2[nH]1)N/N=C/c1cc2ccccc2[nH]1 | 95.6% |
| NC(=O)c1cccc(-c2cc(C(N)=O)ccc2Cl)c1 | -5.64% (active) |
| O=C(CNCCO)Nc1ccc2ncnc(Nc3ccc(OCc4cccc(F)c4)c(Cl)c3)c2c1 | 69% |
| CN1CCN(c2ccc3nc(-c4cc(C(C)(C)C)c(O)c(C(C)(C)C)c4)[nH]c3c2)CC1 | 90.5% |
| S=c1[nH]cccc1-c1nnc2n1Nc1nc3ccc(Cl)cc3cc1CS2 | 107% |
| CCN(CCNc1cc(OC)cc2cccnc12)CCc1ccccc1 | 92.2% |
| COc1cccc2c1C(=O)c1c(O)c3c(c(O)c1C2=O)C[C@@](O)(C(=O)CO)C[C@@H]3O[C@H]1C[C@H](N)[C@@H](O)[C@H](C)O1 | -67.3% (active) |
| O=c1[nH]nc(-c2ccc(Cl)cc2)cc1Cc1cccc([N+](=O)[O-])c1 | 106% |
| Cc1c2c(cc[n+]1Cc1ccccc1)c1ccc(OCc3ccccc3)cc1n2Cc1ccccc1 | -34.5% (active) |
| O=S(=O)(NCCNc1nccc(-c2c(-c3ccc(F)c(O)c3)nc3sccn23)n1)c1ccccc1 | 109% |
| Cc1cccc(C)c1-c1cc(Cc2ccc(Cl)cc2)c(=O)[nH]n1 | 104% |
| O=C1NC(=O)C(=Cc2cn(Cc3ccccn3)c3ccccc23)C(=O)N1 | -90.4% (active) |

| SMILES | growth |
| --- | --- |
| Cn1c(COC(=O)N2CCCCC2)nc2c(N3CCOCC3)nc(-c3ccccc3)nc21 | -21.7% (active) |
| C=C(C)[C@@H]1CC[C@]2(C(=O)NCCCN(CCC#N)CCC#N)CC[C@]3(C)[C@H](CC[C@@H]4[C@@]5(C)CCC(=O)C(C)(C)[C@@H]5CC[C@]43C)[C@@H]12 | 102% |
| COc1ccc(Cn2nc3c(c2-c2cc(OC)c(OC)c(OC)c2)-c2oncc2CC3)cc1 | 80.3% |
| O=C1Nc2ccccc2/C1=N/c1nc(-c2ccc(Cl)cc2)cs1 | 51% |
| [2H]C1([2H])NC([2H])([2H])C([2H])([2H])N(c2ccc(Nc3ncc4cc(C(=O)N(C)C)n(C5CCCC5)c4n3)nc2)C1([2H])[2H] | 66.5% |
| COc1ccccc1N1CCN(C(=O)c2ccc3nc(NC(=O)c4ccc(NCCc5ccccc5)c([N+](=O)[O-])c4)sc3c2)CC1 | 79.6% |
| COc1ccc2nc(N=Nc3c(O)ccc4ccccc34)sc2c1 | 79% |
| CC(C)Sc1nc(NN)c(C#N)c(-c2ccccc2)n1 | 92.8% |
| CC1=CC2(C)/C=C(C)/C=C\CC(O)/C=C3/C=CC(=C4C(=O)OC2(CC1C)C4=O)OC3 (stereo not given) | 55.3% |
| COc1ccc(-c2nc(SCCC(C)C)nc(N/N=C(/C)c3ccc(C)cc3)c2C#N)cc1 | 99.4% |
| C/C(=C(/c1ccccc1)c1ccc(OCC(O)CNCCN2CCOCC2)cc1)c1ccccc1 (stereo not given) | 79.9% |
| COc1ccc(C2CC(c3cccc(Nc4ccncc4)c3)=NN2c2cc(Cl)cc(Cl)c2)cc1 (stereo not given) | 95.7% |
| O=S(=O)(NCCNc1nccc(-c2c(-c3cccc(F)c3)nc3occn23)n1)c1cccc2ccccc12 | 37.7% |
| O=C(N/N=C/c1ccc(O)c(O)c1)c1sc2ccccc2c1Cl | 71.4% |
| O=C(CN1CCOCC1)Nc1ccc2ncnc(Nc3ccc(Oc4cccc(F)c4)c(Cl)c3)c2c1 | 63.2% |
| CCN1C(=O)N(CC)C2NC(SC)=NC21 (stereo not given) | 90.2% |
| CCOC(=O)N1CCc2c(sc3nc4nc[nH]n4c(=O)c23)C1 | 82.3% |
| COc1ccc(C(=O)c2cc3c(N)c(C(=O)Nc4ccc(Cl)cc4)sc3nc2C)cc1 | 59.9% |
| O=C(O)CNC(=O)CN1C(=O)c2ccccc2C1=O | 104% |
| CCCc1cc2c(cc1Br)OCO2 | 98.6% |
